Compounds with a hit are over-represented: about 0.78% of the library has one in this group of screens.
RECQ1 inh-1 – qHTS Assay for Inhibitors of RecQ-Like Dna Helicase 1 (RECQ1). RECQ1 DNA unwinding, red fluorescence kinetic read. Potency, µM (doses to about 57.3 µM), actives largely listed as inhibitors. 0.54% of 240,000 active; note: nearly all actives have a fitted effect of over 30% in size
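RECQ1T1 50 nM; forked duplex (20 bp + 30-nt ss tails) 200 nM, ATP 2 mM final; pH 8.0, 2 mM MgCl2, 2.5 ug/ml poly(dI-dC); 15 min compound preincubation; discontinuous kinetic read over 2 h at RT.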
APE1 inh – qHTS Assay for Inhibitors of the Human Apurinic/apyrimidinic Endonuclease 1 (APE1); recombinant APE1, TAMRA/BHQ-2 abasic DNA cleavage fluorescence; DNA repair nuclease/redox regulator APEX1 (Homo sapiens), P27695; Potency, µM (doses to about 65.8 µM), most hits filed as inhibitors; 0.35% of 350,000 active; note: nearly all actives have a fitted effect of over 55% in size
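Endonuclease cleavage of a quenched abasic-site DNA duplex (50 nM) by APE1 (0.75 nM) was tracked by TAMRA dequenching. Compounds were preincubated with enzyme 15 min at room temperature; data normalized to buffer-only and DMSO wells plus NSC13755 control.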
L3MBTL1 block – qHTS Assay for the Inhibitors of L3MBTL1. Lethal(3)malignant brain tumor-like protein 1 (Homo sapiens), Q9Y468. AlphaScreen L3MBTL1–H3K9me1 peptide binding. Potency, µM (doses to about 57.1 µM), actives largely listed as inhibitors. 0.66% of 230,000 active; note: nearly all actives have a fitted effect of over 60% in size
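First, the protein-peptide complex forms for 30 min at room temperature (L3MBTL1 50 nM, biotinylated H3K9me1 peptide 75 nM). Next, compounds are pin-transferred and incubated 30 min. Finally, AlphaScreen beads are added and read after 30 min.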
BLM helicase inh – qHTS Assay for Inhibitors of Bloom's syndrome helicase (BLM); recombinant BLM DNA unwinding, fluorescence dequenching; Potency, µM (top dose mostly 56.1 µM), most hits filed as inhibitors; 0.2% of 350,000 active; AID 2528, 2010; note: nearly all actives have a fitted effect of over 35% in size
Target sequence (P54132 whole entry, looked up): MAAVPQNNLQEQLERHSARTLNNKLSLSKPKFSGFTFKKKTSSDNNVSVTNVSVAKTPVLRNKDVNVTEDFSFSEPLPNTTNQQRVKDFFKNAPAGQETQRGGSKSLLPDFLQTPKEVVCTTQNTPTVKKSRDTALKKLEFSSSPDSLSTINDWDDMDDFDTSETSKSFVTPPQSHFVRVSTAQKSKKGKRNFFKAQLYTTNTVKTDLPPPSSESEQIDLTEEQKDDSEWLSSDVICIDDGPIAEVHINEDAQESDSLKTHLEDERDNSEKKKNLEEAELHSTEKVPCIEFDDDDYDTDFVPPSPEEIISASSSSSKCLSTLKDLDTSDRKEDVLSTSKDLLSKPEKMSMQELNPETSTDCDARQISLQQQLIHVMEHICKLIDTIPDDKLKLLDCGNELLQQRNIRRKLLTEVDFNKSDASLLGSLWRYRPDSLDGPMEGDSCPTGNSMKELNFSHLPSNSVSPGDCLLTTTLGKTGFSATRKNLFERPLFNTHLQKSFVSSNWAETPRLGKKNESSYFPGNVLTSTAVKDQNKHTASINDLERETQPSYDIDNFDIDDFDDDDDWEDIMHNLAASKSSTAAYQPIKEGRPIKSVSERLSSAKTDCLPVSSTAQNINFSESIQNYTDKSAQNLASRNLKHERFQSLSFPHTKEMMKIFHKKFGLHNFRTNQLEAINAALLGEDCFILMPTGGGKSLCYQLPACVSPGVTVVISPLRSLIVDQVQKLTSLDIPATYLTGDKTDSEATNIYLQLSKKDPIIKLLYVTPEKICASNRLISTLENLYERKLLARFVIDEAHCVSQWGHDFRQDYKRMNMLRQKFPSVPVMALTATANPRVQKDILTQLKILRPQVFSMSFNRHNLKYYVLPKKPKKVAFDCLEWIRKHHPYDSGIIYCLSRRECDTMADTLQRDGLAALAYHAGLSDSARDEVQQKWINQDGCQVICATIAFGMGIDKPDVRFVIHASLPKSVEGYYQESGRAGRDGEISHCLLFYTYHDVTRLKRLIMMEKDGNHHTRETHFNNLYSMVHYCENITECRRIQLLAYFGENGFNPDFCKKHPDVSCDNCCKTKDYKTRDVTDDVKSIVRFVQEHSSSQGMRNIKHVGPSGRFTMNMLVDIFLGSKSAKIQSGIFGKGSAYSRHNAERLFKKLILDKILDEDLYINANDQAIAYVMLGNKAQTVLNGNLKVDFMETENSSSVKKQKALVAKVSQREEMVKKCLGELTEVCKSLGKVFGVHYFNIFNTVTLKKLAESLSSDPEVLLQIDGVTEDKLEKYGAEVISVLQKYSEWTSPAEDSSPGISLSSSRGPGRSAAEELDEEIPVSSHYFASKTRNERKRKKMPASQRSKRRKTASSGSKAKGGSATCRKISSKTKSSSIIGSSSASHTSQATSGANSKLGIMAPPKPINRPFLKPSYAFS
RECQ1 conf – Confirmation qHTS Assay for Inhibitors of RecQ-Like Dna Helicase 1 (RECQ1) | RECQ1 helicase DNA unwinding, fluorescence | shares compounds with RECQ1 inh-1 | 28% of 610 active | Potency, µM (doses to about 229 µM), most hits filed as inhibitors | AID 2708, 2010; note: nearly all actives have a fitted effect of over 45% in size
RECQ1 ADP FP – Counterscreen for RECQ1 Inhibitors: ADP Fluorescence Polarization Displacement Assay. Potency, µM (highest dose often 228 µM), actives largely listed as inhibitors. AID 2711, 2010. ADP fluorescence polarization displacement counterscreen. 27% of 530 active. shares compounds with RECQ1 inh-1; note: nearly all actives have a fitted effect of over 45% in size
RECQ1 inh-2 – Confirmation qHTS Assay for Inhibitors of RecQ-Like Dna Helicase 1 (RECQ1) - Round 2 Cherry Picks. shares compounds with RECQ1 inh-1. recombinant RECQ1 DNA unwinding, red fluorescence. Potency, µM (doses to about 119 µM), actives largely listed as inhibitors. 15% of 1,100 active. AID 504841, 2011; note: nearly all actives have a fitted effect of over 50% in size
Hits are given with their value; 0 = inactive; ? = inconclusive; - = no result given; ! = repeats disagree; [ ] = another dose, or the depositor's remark. Calls come from the whole dose curve; as a rule, active = well fitted curve in the direction sought with a large enough effect; inconclusive = small, poorly fitted or top-dose-only effect, or another doubt; inactive = no such curve, though single readings can be large; an effect the other way counts as inactive or inconclusive.

SMILES | RECQ1 inh-1 | APE1 inh | L3MBTL1 block | BLM helicase inh | RECQ1 inh-2 | others
CCCCc1cc(=O)oc2c(CN3CCCC3)c(O)ccc12 | 0 | 0 | 0 | 0 | -
O=C(c1ccc2c3n(nc2c1)-c1ccc(Cl)cc1CO3)N1CCCCC1 | 0 | 0 | - | 0 | -
CCCCCCCCCCCCCCCCCCOCC(COP(=O)([O-])OCC[N+](C)(C)C)OC (configuration not stated) | - | 0 | - | - | -
Cc1c2cnn(CC(=O)NCc3ccc(F)cc3)c(=O)c2c(C)n1Cc1ccccc1F | - | - | - | 0 | -
c1csc(Cc2nn3c(-c4ccncc4)nnc3s2)c1 | 10µM | ? | ? | 0 | 0 | RECQ1 ADP FP=0
COc1ccc(CCn2c(N)c(C(=O)NCc3ccco3)c3nc4ccccc4nc32)cc1OC | ? | ? | 0 | 0 | 0
COc1ccc2c(=O)c(C)c(-c3ccccc3)oc2c1CN(C)C | - | - | - | 0 | -
COc1ccc(-c2nn(-c3ccccc3)cc2/C=N/NC(=O)c2ccc3c(c2)OCO3)cc1 | 0 | 0 | 0 | 0 | -
CCC(C(=O)Nc1ccccc1OC)n1c(C(=O)OC)cc2ccsc21 (configuration not stated) | 1.4µM | 0 | 0 | 0 | 0 | RECQ1 conf=?;RECQ1 ADP FP=0
Cc1ccc(NCc2nnc(SCC(=O)O)n2Cc2ccccc2)cc1Cl | 0 | 0 | 0 | 0 | - | RECQ1 conf=0;RECQ1 ADP FP=0
COc1ccc(-c2cc(C(=O)Nc3c(C)nn(Cc4ccc(F)cc4)c3C)no2)cc1OC | - | - | - | 0 | -
O=C(/C=C/c1ccco1)NC(=S)Nc1ccc(Cl)cn1 | 25µM | ? | - | 0 | 0
COC(=O)CSc1nnc(CNc2ccc(Cl)cc2)n1Cc1ccccc1 | 0 | 0 | 0 | 0 | -
CCc1ccc(C(=O)C(C)CN2CCCCC2)cc1 (configuration not stated) | - | - | - | 0 | -
O=C(O)CCCCCn1c(SCC(=O)Nc2ccc(F)cc2)nc2ccsc2c1=O | 0 | 0 | - | 0 | - | RECQ1 conf=0;RECQ1 ADP FP=0
O=C1CC(=O)CC(c2ccccc2Cl)C1 | ? | 0 | 0 | 0 | 0
Cc1ccc(-n2cccc2C(=O)NS(=O)(=O)c2ccc(C)cc2)cc1 | ? | 0 | 0 | 0 | ?
Cc1c2cnn(CC(=O)Nc3c(F)c(F)cc(F)c3F)c(=O)c2c(C)n1Cc1ccccc1F | 25.1µM | ? | - | ? | ?
C=CCn1c(SCC(=O)NCc2ccccc2)nnc1-c1ccccc1O | 0 | 0 | 0 | 0 | - | RECQ1 conf=0;RECQ1 ADP FP=0
O=C(CSc1nnc(-c2ccco2)c(-c2ccco2)n1)Nc1ccccc1 | 10µM | 14.1µM | 3.98µM | 14.1µM | 0
Cc1ccc(N2CCN(C(=O)c3cnn(-c4ccc(C)c(C)c4)c3C3CCNCC3)CC2)c(C)c1 | - | - | - | 0 | -
CCOC(=O)CCCCC(=O)c1[nH]c(=O)[nH]c1CSc1nc(C)cc(C)n1 | 0 | 0 | 0 | 0 | -
CCC1=NN(C(=O)c2ccc(C)cc2)C(O)(c2ccc(Br)cc2)C1 (configuration not stated) | 0 | 0 | 0 | 0 | -
O=[N+]([O-])c1ccc(Sc2cccc[n+]2[O-])c2nonc12 | ? | ? | ? | ? | 25.1µM
CC(=O)OC1CC(C)OC(C)O1 (configuration not stated) | 0 | 0 | - | - | -
SMILES | RECQ1 inh-1 | APE1 inh | L3MBTL1 block | BLM helicase inh | RECQ1 inh-2 | others
O=S(=O)(Nc1cccc2cccnc12)c1ccc(Br)cc1 | 0 | 0 | - | 0 | -
Cc1cc(C)nc(NC(=O)c2ccc(Br)cc2)n1 | - | 0 | - | 0 | -
CCn1c(CCCOc2ccc(Cl)cc2Cl)nnc1SCC(=O)Nc1cccc(F)c1 | 13µM | 0 | 0 | 0 | 0 | RECQ1 conf=0;RECQ1 ADP FP=0
CC(=O)NC(=S)Nc1ccc(NC(=S)NC(=O)/C=C/c2ccco2)cc1 | ? | ? | - | 0 | 0
COc1ccc(/C=N/NC(=O)c2nn(-c3ccccc3)c(=O)c3c(N)scc23)cc1 | 25µM | ? | ? | 0 | - | RECQ1 conf=0;RECQ1 ADP FP=?
CCCSC1=N/C(=C\c2ccc([N+](=O)[O-])o2)C(=O)S1 | 13µM | 22µM | ? | 0 | ? | RECQ1 conf=0
COc1ccc2c(c1)Cc1sc(NC(=O)c3cccs3)nc1-2 | ? | 0 | 0[11.4 µM] | 0 | 0
COc1ccccc1CNc1ccc(N2CCCCC2)cc1 | 0 | 0 | ? | 0 | -
NC1=NC(=Nc2cccc(S(N)(=O)=O)c2)c2ccccc21 | 0 | 0 | 0 | 0 | -
COc1ccc(-c2csc(NC(=O)c3ccc(S(=O)(=O)N4CCc5ccccc5C4)cc3)n2)cc1 | 0 | 0 | 0 | 0 | - | RECQ1 conf=0;RECQ1 ADP FP=0
COC(=O)C1(C)C=C(Nc2ccc(OC)cc2)C(=O)N1c1ccc(OC)cc1 (configuration not stated) | 0 | 0 | - | 0 | -
Nc1ccc(/C=C/c2ccc(N)cc2S(=O)(=O)O)c(S(=O)(=O)O)c1 | - | - | - | 0 | -
CCOC(=O)c1ccc2c(c1)N(C(CC)C(=O)Nc1ccccc1OC)C(=O)c1ccccc1S2 (configuration not stated) | - | - | - | 0 | -
COc1cc(/C=C2\CC/C(=C\c3cc(OC)c(O)c(OC)c3)C2=O)cc(OC)c1O | 14.1µM | ? | 28.2µM | ? | 2.82µM
Cc1cc(C(=O)COC(=O)c2cccn2C)c(C)n1Cc1ccco1 | ? | ? | 0 | 0 | 0
c1ccc(Cc2nnc3sc(-c4ccco4)nn23)cc1 | ? | 0 | 0 | 0 | ?
O=c1c(-c2ccc(F)cc2)nc2cnc(N3CCOCC3)nc2n1C1CC1 | 0 | 0 | - | 0 | -
COc1ccc(NC2=C(NC(C)=O)C(=O)c3ccccc3C2=O)cc1 | - | 0 | - | 0 | -
O=C(c1ccc2c(c1)N(Cc1ccc(Cl)cc1)C(=O)c1ccccc1S2=O)N1CCN(c2ccccc2F)CC1 (configuration not stated) | - | - | - | 0 | -
Cc1nnc(N2CCN(c3ccccc3F)CC2)c2c1nnn2Cc1ccccc1 | - | - | - | 0 | -
Nn1cnnc1N/N=C\c1ccc(-c2ccccc2[N+](=O)[O-])o1 | 4.5µM | 0 | 0 | 0 | - | RECQ1 conf=0
CC(/C=C/c1ccco1)=N/NC(=O)CNc1ccccc1C | 0 | 0 | - | 0 | -
COc1ccc(CCn2c(N)c(C(=O)NCc3ccco3)c3nc4ccccc4nc32)cc1 | 0 | 0 | 0 | 0 | -
Cc1ccc(-c2nc(SCC(=O)NCc3ccco3)c3c(=O)n(C)c(=O)n(C)c3n2)cc1 | - | - | - | 0 | -
C/C=C1\COC(C(=O)NCCOCCO)(C(F)(F)F)C=C1C=C1CCCCC1 (configuration not stated) | 0 | 0 | - | 0 | -
